Source: PubChem (National Center for Advancing Translational Sciences (NCATS))
Pf growth 48h: P. falciparum growth inhibition at 48 hours (one generation); hit rate 5.9% among 310,000; Potency, µM (doses to about 28.7 µM), most hits filed as inhibitors; P. falciparum luciferase growth in erythrocytes, 48 h
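Read-out is firefly luciferase luminescence from an integrated reporter in P. falciparum, so falling signal marks reduced parasite growth. Infected erythrocytes were at 2% hematocrit and 0.1% parasitemia (final) in Albumax-supplemented RPMI 1640.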
Sm TGR block: blocks Schistosoma mansoni thioredoxin glutathione reductase; purified TGR, DTNB reduction, TNB absorbance 405 nm; AID 485364; Potency, µM (top dose mostly 114 µM), hits mostly inhibitors; hit rate 3% among 360,000; further: nearly all actives have a fitted effect of over 60% in size
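Kinetic colorimetric format: TGR-catalysed, NADPH-driven DTNB reduction monitored via TNB absorbance. Enzyme dispensed at 20 nM; compound exposure 15 min at room temperature before reaction start.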
NS1 inh: blocks influenza NS1 protein function; Potency, µM (highest dose often 46.1 µM); hit rate 0.4% among 270,000; AID 2326; calls by dose curve; further: actives are rising curves; nearly all actives have a fitted effect of over 50% in size
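Read-out: OD600 growth recovery of NS1-expressing budding yeast. Cells grown overnight at 30C in -URA glucose medium, washed, resuspended and diluted 1:100 in 2% galactose assay medium, pH 6.0. Same strain lacking NS1 served as positive control.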
AMA1 RON2 block: inhibitors of Plasmodium falciparum AMA1-RON2 interaction | AID 720542 | AlphaScreen AMA1-biotinylated RON2 peptide binding | Potency, µM (doses to about 58.2 µM), actives largely listed as inhibitors | hit rate 0.2% among 360,000; further: nearly all actives have a fitted effect of over 45% in size
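AMA1 (3D7) with his tag at 25 nM final met compounds first, then biotinylated RON2 peptide at 25 nM; detection used donor plus acceptor beads, 10 µg/mL apiece, read by AlphaScreen after 30 min at room temperature.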
Pf growth 96h: inhibits malaria parasite growth, 96 h; Potency, µM (top dose mostly 28.7 µM), hits mostly inhibitors; P. falciparum luciferase reporter growth, 96 h; hit rate 6.9% among 320,000
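P. falciparum expressing integrated firefly luciferase, in erythrocytes at 2% hematocrit, 0.05% parasitemia, incubated with compounds 96 h at 37 C, 5% CO2. Growth inhibition read as loss of luminescence; two-generation exposure targets delayed-death apicoplast inhibitors.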
Large screens that a line does not name were inactive. Hits are enriched below; roughly 11% of the tested compounds scored in any of these assays. Unless noted, the call rests on the fitted dose curve; in most records, active means well fitted curve in the direction sought with a large enough effect; inconclusive means small, poorly fitted or top-dose-only effect, or another doubt; inactive means no such curve, though single readings can be large; an effect the other way counts as inactive or inconclusive.

CCNC(=O)C1(C)CCN(C(=O)c2cc(OC)c(OC)c(OC)c2)C1 (stereo not given)	none (no result: Pf growth 48h, Sm TGR block, NS1 inh, Pf growth 96h)
CCCc1nc(NCC2CCCO2)c2nnn(Cc3ccccc3)c2n1 (stereo not given)	Pf growth 48h 14.7µM
C/C=C\C(=O)Nc1cccc(C2=NOC3(C2)C[C@@H](C(N)=O)N(C(=O)CC(c2ccccc2)c2ccccc2)C3)c1 (stereo not given in full)	Pf growth 48h 10.4µM, Pf growth 96h 13.1µM
CN1CCN(C(=O)c2ccccc2NC(=O)c2ccccc2Br)CC1	none
CCC(C)NC(=O)c1ccc(CNS(=O)(=O)c2ccc3c(c2)C(C)(C)C(=O)N3C)cc1 (stereo not given)	Pf growth 96h 9.3µM
CC(C)CNC(=O)CSc1nc(-c2cccs2)cc(C(F)(F)F)n1	Pf growth 48h inconclusive
CC(NC(=O)/C(C#N)=C/c1ccc([N+](=O)[O-])o1)c1ccccc1 (stereo not given)	Sm TGR block 1.26µM
COc1ccc(-c2cc(C(=O)N3CC(C)CC(C)C3)c3ccccc3n2)cc1 (stereo not given)	Pf growth 48h 2.9µM, Pf growth 96h 3.7µM (no result: NS1 inh)
CCOc1ccc(Oc2c(/C=N/NC(=O)C3CC3)c(C)nn2-c2ccccc2)cc1	Pf growth 48h 3.3µM, Pf growth 96h inconclusive
CCOC(=O)CSc1nc2cc3c(cc2cc1CC)OCCO3	Pf growth 48h inconclusive, Sm TGR block inconclusive, Pf growth 96h 12µM
CC(CNC(=O)c1ccc2c(c1)nc1n2CCOC1)c1ccccc1 (stereo not given)	none (no result: Pf growth 48h, NS1 inh, AMA1 RON2 block, Pf growth 96h)
O=C(NC1CCCC1)C(c1ccncc1)N(C(=O)Cc1cccs1)c1ccccc1 (stereo not given)	none
COC(=O)c1c(C(=O)c2ccc(Br)cc2)n(C)c2ccccc12	Pf growth 48h 13.1µM, Pf growth 96h inconclusive (no result: NS1 inh)
O=[N+]([O-])c1ccc(C2CCCC/C2=N/OCc2ccc(F)cc2)c([N+](=O)[O-])c1 (stereo not given)	Pf growth 48h 12µM, AMA1 RON2 block inconclusive, Pf growth 96h inconclusive
CCn1c(C)cc(/C=C2/NC(=O)N(Cc3ccccc3F)C2=O)c1C	Pf growth 48h 12µM, Pf growth 96h 9.3µM
COc1ccc(Cn2c(-c3ccccc3)nc3c(c(=O)c4ccccc4n3C)c2=O)cc1	Pf growth 96h 12µM
Cc1nc(CNC(=O)C2CCC(=O)N(CCc3ccc(Cl)cc3)C2)sc1C (stereo not given)	Pf growth 48h inconclusive
Cn1nccc1C(=O)NC1CCCc2c1cnn2-c1ccc(C(C)(C)C)cc1 (stereo not given)	Sm TGR block inconclusive
Cc1cccc(N2CCC(N=CN(C)C)=N2)c1	none (no result: NS1 inh)
O=C(Cn1cc(SCc2c(F)cccc2Cl)c2ccccc21)N1CCCC1	none (no result: Pf growth 48h, NS1 inh, AMA1 RON2 block, Pf growth 96h)
CCN(CC)S(=O)(=O)c1cc(NC(=O)COC(=O)c2c(C)noc2C)ccc1C	Pf growth 48h inconclusive, Pf growth 96h inconclusive (no result: NS1 inh)
C=C1CCN(C(Cc2ccccc2)C(=O)OC)S(=O)(=O)c2ccc(F)cc21 (stereo not given)	Sm TGR block 22µM, Pf growth 96h inconclusive
CC(=O)C1=C(c2ccc(F)cc2)N(C(C)=O)n2c(nnc2C2CCCCC2)S1	none (no result: Pf growth 48h, NS1 inh, AMA1 RON2 block, Pf growth 96h)
Oc1ccc(-c2nc3ccccc3s2)c(O)c1	none
COc1ccc(CCNC(=O)CCN2C(=O)[C@@H]3Cc4ccccc4CN3C2=O)cc1OC	Pf growth 96h inconclusive
Cc1ccc(C(=O)Cc2nc3ccccc3[nH]2)cc1	Pf growth 48h 0.37µM, Pf growth 96h inconclusive
COC(=O)C1(C(=O)OC)CCCCN(S(=O)(=O)c2ccc(C)cc2)CCC1	none (no result: Pf growth 48h, Sm TGR block, NS1 inh, Pf growth 96h)
COc1ccccc1Cn1c(=S)[nH]c2cc(C(=O)NCc3cccnc3)ccc2c1=O	Pf growth 48h inconclusive, Pf growth 96h 8.3µM (no result: NS1 inh)
C/C(=N\NC(=O)CCn1nnc2ccccc21)c1cccs1	none
COc1nc(Nc2ccc(C(C)C)cc2)nc(OC)n1	Pf growth 48h 1.17µM
COC(=O)c1cc2ccsc2n1Cc1nc(-c2cccc(Cl)c2)oc1C	Pf growth 96h 4.15µM (no result: Pf growth 48h)
NC1=NC([S][Hg][c]2ccc(N)cc2)c2ncn([C@@H]3O[C@H](CO)[C@@H](O)[C@@H]3O)c2N1 (stereo not given in full)	none (no result: Pf growth 48h, Sm TGR block, AMA1 RON2 block, Pf growth 96h)
Cc1ccccc1N(CC(=O)NCCSc1ccccn1)S(=O)(=O)c1ccccc1	Pf growth 48h inconclusive, Pf growth 96h 10.4µM
Cc1ccc(C(=O)C=CNNC(=O)c2ccccc2)cc1	Sm TGR block 39.8µM, Pf growth 96h inconclusive
Cn1cc(C(=O)NCc2cccnc2)c(=O)c2cc(S(=O)(=O)N3CCCCCC3)ccc21	Pf growth 96h 6.57µM (no result: NS1 inh, AMA1 RON2 block)
CCCCSc1nnc2n(CCc3ccccc3)c(=O)c3c4c(sc3n12)COC(C)(C)C4	Pf growth 96h 1.65µM
